CDK5 p35 inh = blocks human CDK5/p35 kinase activity; 330,000 compounds, 0.01% hits; Q00535+Q15078; Recombinant CDK5/p35, ADP-Glo luminescence, 60 min; inhibition, % at 10 µM;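 active means highest replicate inhibition of at least 50% and at least 75% of replicates reaching 50%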
PglD inh = PglD (C. jejuni) enzyme inhibition; purified PglD enzyme, DTNB colorimetric CoA detection; inhibition, % at 12.5 µM; 360,000 compounds, 0.098% hits; AID 602405; in the data active means inhibition above about 16%, passing the limit was not always enough
SIRT5 block = sirtuin-5 (human) deacylase inhibition | Q9NXA8 | Purified SirT5, succinyl-peptide AMC, trypsin-coupled fluorescence | inhibition, % at 15 µM | 330,000 compounds, 1.1% hits; in the data active means inhibition above about 15%
FGF22 binding = FGF22 (human) thermal shift binding; Q9HCT0; recombinant FGF22 thermal shift, SYPRO orange fluorescence; percent of sucrose octasulfate shift, DMSO zero; 340,000 compounds, 1.5% hits; activity (Tm shift, normalised), % at 9.99 µM;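 active means mean Tm shift, scaled 0 neutral to 100 positive control, at about 1.3% or above, every replicate too, limit read from the data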
Target sequence (Q9HCT0 whole entry, looked up): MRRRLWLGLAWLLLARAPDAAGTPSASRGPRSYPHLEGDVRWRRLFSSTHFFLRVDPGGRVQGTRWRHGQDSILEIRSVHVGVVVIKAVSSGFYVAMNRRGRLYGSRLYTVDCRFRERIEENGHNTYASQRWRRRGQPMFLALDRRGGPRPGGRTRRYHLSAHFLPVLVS
dFosB activator = enhances mouse delta FosB homodimer DNA binding; P13346; purified delta FosB, TAMRA-CDK5 oligo fluorescence polarization; percent of positive-control signal above neutral wells; activation, % at 25 µM; 340,000 compounds, 0.99% hits; AID 493131;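 active means mean activation above about 17%, with every replicate also reaching it, limit read from the data, passing the limit was not always enough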
Target sequence (P13346 whole entry, looked up): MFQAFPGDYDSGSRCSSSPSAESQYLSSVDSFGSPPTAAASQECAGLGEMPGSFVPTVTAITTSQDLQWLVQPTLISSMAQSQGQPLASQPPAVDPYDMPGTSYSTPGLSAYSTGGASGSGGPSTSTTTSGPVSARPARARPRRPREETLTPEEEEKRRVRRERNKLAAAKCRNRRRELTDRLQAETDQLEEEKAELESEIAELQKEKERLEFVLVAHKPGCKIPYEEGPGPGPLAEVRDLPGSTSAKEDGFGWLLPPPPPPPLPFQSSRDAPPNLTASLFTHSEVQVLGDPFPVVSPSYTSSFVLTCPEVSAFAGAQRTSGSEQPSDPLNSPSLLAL
PvdQ acylase = blocks Pseudomonas aeruginosa PvdQ acylase activity; purified PvdQ acylase, fluorescence plate reader; inhibition, % at 10 µM; 340,000 compounds, 0.063% hits; in the data active means inhibition above about 30%, passing the limit was not always enough
A number is an active result; - = inactive; ? = inconclusive; . = not tested or not shown; ! = repeats disagree. In the library only some 2.8% were active in any assay of this set; here they are far more common.

SMILES	CDK5 p35 inh	PglD inh	SIRT5 block	FGF22 binding	dFosB activator	PvdQ acylase
CO[C@H]1CN(C)C(=O)c2ccc(NC(=O)Nc3ccc(Cl)c(Cl)c3)cc2OC[C@H](C)NC[C@H]1C	.	-	100	-	.	.
COc1ccc(-c2ccccc2)cc1NC(=O)c1cccs1	-	-	16.4	-	-	-
Cc1ccccc1-c1cnc2c(c1)C(=O)N([C@@H](C)CO)C[C@@H](C)[C@H](CN(C)Cc1cncnc1)O2	.	-	-	-	.	.
COc1ccc(OC)c(S(=O)(=O)Oc2ccc(N)c3ccccc23)c1	-	-	15	-	-	-
COc1ccc(S(=O)(=O)Nc2ccc3c(c2)C(=O)N([C@@H](C)CO)C[C@@H](C)[C@H](CN(C)Cc2ccc(C(F)(F)F)cc2)OCCCC[C@H](C)O3)cc1	.	-	-	-	.	.
CCC/C(O)=C1\C(=O)CCCC1=NCCc1c(C)[nH]c2ccc(OC)cc12	-	-	-	43.0	-	-
CCO[C@H]1OC(C(=O)O)=C[C@@H](C(C)(C)C)[C@@H]1CCCO	-	-	23	-	-	-
CCCCn1nc2cc(C(=O)NCc3cc(C(F)(F)F)cc(C(F)(F)F)c3)ccc2c1OCC	-	-	-	44	-	-
CCNC(=S)N/N=C/c1cc(C)n(-c2ccc(Cl)cc2)c1C	-	.	16	-	-	-
Cc1ccc(N2CCN(C(=O)CCc3nc4ccccc4[nH]3)CC2)c(C)c1	-	-	-	-	-	-
CCC(C)c1ccccc1NC(=O)COC(=O)c1ccc(C)c(NC(=O)c2ccco2)c1 (configuration not stated)	-	-	.	.	-	-
COCc1cc(C)n(CC(=O)N2CCCC2)c(=O)c1C#N	-	.	.	.	-	-
O=C(C[C@H]1CC[C@H](NS(=O)(=O)c2ccc(F)cc2)[C@H](CO)O1)NCc1ccccc1F	.	.	-	.	.	.
CCOc1cccc(-c2cc(N3CCN(CCO)CC3)n3nccc3n2)c1	.	-	-	-	.	.
C[C@H]1CCCCO[C@@H](CN(C)Cc2ccncc2)[C@@H](C)CN([C@@H](C)CO)C(=O)c2cc(NC(=O)C3CCCCC3)ccc2O1	.	-	-	-	.	.
COc1ccccc1NC(=O)N1C[C@@H]2[C@H](c3ccccc31)[C@@H](CO)N2CC1CCCC1	.	-	-	-	.	.
O=C(NCCOc1ccccc1Cl)C(=O)NCCOc1ccccc1Cl	-	-	-	-	-	-
O=C(Oc1ccc(Oc2ccccc2)cc1)N1CCC(O)CC1	-	-	34.1	-	-	-
CCOc1cccc(-c2cc(NCCc3ccccn3)n3nccc3n2)c1	.	-	.	43	.	.
O=C(CNCc1ccccn1)Nc1cc(C(F)(F)F)ccc1N1CCOCC1	-	-	17	-	-	-
COCCN(C(=O)C(=O)NC1CCCC1)C(C(=O)NC1CCCC1)c1ccccc1F (configuration not stated)	-	-	-	44	-	-
CC(=O)Nc1cc2c(cc1Cl)-c1ccc(F)cc1C2O (configuration not stated)	-	-	.	44	-	-
C[C@@H](NC(=O)C[C@H]1CC[C@H](NC(=O)C2CC2)[C@@H](CO)O1)c1ccccc1	.	-	16.6	-	.	.
C[C@H](CO)N1C[C@H](C)[C@H](CN(C)S(=O)(=O)c2ccc(C#N)cc2)Oc2ncc(C#Cc3ccccc3)cc2C1=O	.	-	-	-	.	.
CN(C)CCNc1ccc(-c2nn(C)c(=O)c3ccccc23)cc1[N+](=O)[O-]	-	.	-	-	-	-
SMILES	CDK5 p35 inh	PglD inh	SIRT5 block	FGF22 binding	dFosB activator	PvdQ acylase
CCSc1nnc(NC(=O)c2ccc3c(c2)OCO3)s1	-	-	.	.	-	-
O=C(NCc1ccccn1)[C@H]1[C@H](CO)[C@H]2Cn3c(cccc3=O)[C@H]2N1CCc1ccccc1	.	-	-	-	.	.
O=C(C1CC1)N1CCCCN2[C@H](CO)[C@@H](c3ccc(C#CC4CC4)cc3)[C@@H]2C1	.	-	-	-	.	.
O=C(COC(=O)CNC(=O)c1ccccc1F)Nc1cccnc1Cl	-	.	-	43	-	-
O=C(Cn1nc(-c2ccc(Cl)cc2)ccc1=O)NCC1COCCO1 (configuration not stated)	-	-	18	-	-	-
CN(Cc1ccccc1F)C(=O)c1ccc(NS(=O)(=O)c2ccc3[nH]c(=O)[nH]c3c2)cc1	-	-	31	-	-	-
CO[C@@H]1CN(C)C(=O)c2cc(NS(=O)(=O)c3ccccc3F)ccc2OC[C@H](C)NC[C@H]1C	.	-	-	-	.	.
Cc1ccc(/C=C2\SC(=S)N(CCC(=O)NNC(=O)c3cccc(O)c3)C2=O)cc1	-	-	-	-	?	-
Clc1ccc(-c2ccccc2)cn1	-	-	-	-	-	-
O=C(N/N=C/c1ccc(-c2cccc(C(F)(F)F)c2)o1)c1ccccc1Br	-	.	.	.	-	-
COc1ccc(Br)cc1CSC(=N)N	-	.	-	-	-	-
Cc1ccc(/C=C2\SC(=S)N(CCC(=O)NNS(=O)(=O)c3ccccc3)C2=O)cc1	-	-	-	-	22	-
O=C(O)C1=C2C(=O)Nc3cccc(c32)C2(C1)C(=O)Nc1ccccc12 (configuration not stated)	.	-	35	-	.	.
C[C@@H]1CN([C@H](C)CO)C(=O)c2cc(NC(=O)c3ccncc3)ccc2O[C@H]1CN(C)C(=O)Nc1ccccc1	.	-	-	-	.	.
CC(C)C[C@H](NC(=O)c1nc[nH]c1C(=O)NCC(=O)OCc1ccccc1)C(=O)OC(C)(C)C	-	-	20.7	-	-	-
O=C1CN(S(=O)(=O)Cc2ccccc2)C[C@@H]2[C@H](c3ccc(C#Cc4cccc(F)c4)cc3)[C@H](CO)N12	.	.	17	.	.	.
CO[C@@H]1CN(C)C(=O)c2ccc(NC(=O)C3CC3)cc2OC[C@@H](C)N(C(=O)NC(C)C)C[C@@H]1C	.	-	-	-	.	.
